Eight compounds from PubChem BioAssay (NCI) can be followed below.

Among the test systems are SR leukemia; RPMI-8226 leukemia; OVCAR-8 ovarian; OVCAR-5 ovarian; OVCAR-4 ovarian; SK-OV-3 ovarian; IGROV1 ovarian; OVCAR-3 ovarian; HS 578T breast; NCI/ADR-RES ovarian; T-47D breast; BT-549 breast; MDA-MB-435 melanoma; SW-620 colon; MCF7 breast; HCT-116 colon; HCC-2998 colon; KM12 colon.
Holding throughout (assay): NCI-60 one-dose screen, 48 h (100 = growth as untreated, 0 = no growth, -100 = all killed)
Holding throughout (details): 10 µM unless noted

Each structure is given as a SMILES string. About 83,000 compounds went through this panel and 20% of them were active in at least one assay; those are over-represented in the sample as a whole.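 For each line, cells grew in 96-well plates with the test compound present at a single concentration for 48 hours.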 A number with no mark means an inactive call. The source made the active and inactive calls. Rule for the calls: active = growth percent below 10; inactive = the rest.

As for `N#C/C(=C\c1c(-c2ccccc2)[nH]c2ccccc12)C(=O)c1ccc(Cl)cc1`, the growth with SR leukemia is 48.6%; in the assay with RPMI-8226 leukemia, -9.73% (active); in the assay with OVCAR-8 ovarian, 46.6%; in the assay with OVCAR-5 ovarian it was 62.5%; with OVCAR-4 ovarian it was -11.2% (active); in the assay with SK-OV-3 ovarian, 53.3%. The growth with IGROV1 ovarian is 59%; with OVCAR-3 ovarian it was -33.2% (active); in the assay with HS 578T breast, 4.84% (active); with NCI/ADR-RES ovarian it was -2.46% (active); in the assay on T-47D breast, 84.9%; with BT-549 breast, 64.7%. Further, the growth in the assay with MDA-MB-435 melanoma is 13.5%; in the assay on SW-620 colon, 21.1%; in the assay on MCF7 breast, -27.9% (active); in the assay on HCT-116 colon, 30.9%; with HCC-2998 colon it was 30.7%; in the assay with KM12 colon, 20%.

Take `COc1cc2nc(-c3ccc(C(F)(F)F)cc3)cc(OCCN3CCCCC3)c2cc1OC`: the growth in the assay on SR leukemia was 19.2%; in the assay on RPMI-8226 leukemia it was 42.3%; in the assay with OVCAR-8 ovarian, 78.2%; with OVCAR-5 ovarian, 58.4%; with OVCAR-4 ovarian, 81.8%; in the assay with SK-OV-3 ovarian it was 83.7%. Moreover, the growth with IGROV1 ovarian is 46.5%; in the assay with OVCAR-3 ovarian, 89.7%; in the assay on HS 578T breast it was 74.7%; in the assay on NCI/ADR-RES ovarian, 63.1%; in the assay with T-47D breast, 85.1%; in the assay with BT-549 breast it was 40.4%. Moreover, the growth in the assay with MDA-MB-435 melanoma was 90.5%; in the assay with SW-620 colon, 98.8%; with MCF7 breast it was 79.5%; in the assay on HCT-116 colon, 45.8%; with HCC-2998 colon it was 76.7%; with KM12 colon it was 80.3%.

With `COc1cc2c(=O)n(CCCN(C)C)c3c4cc5c(cc4ccc3c2cc1OC)OCO5`, the growth in the assay on SR leukemia is 9.59% (active); in the assay with RPMI-8226 leukemia, 6.97% (active); in the assay on OVCAR-8 ovarian it was 48.3%; with OVCAR-5 ovarian, 112%; with OVCAR-4 ovarian it was 69.9%; in the assay on SK-OV-3 ovarian, 102%. Besides, the growth is 31.9% in the assay on IGROV1 ovarian; 65.5% with OVCAR-3 ovarian; 67.1% in the assay with HS 578T breast; 53.5% in the assay with NCI/ADR-RES ovarian; 85.8% with T-47D breast; 47.8% in the assay on BT-549 breast. Besides, the growth in the assay on MDA-MB-435 melanoma is 67.6%; in the assay on SW-620 colon, 38.6%; in the assay on MCF7 breast it was 25.3%; with HCT-116 colon, 30.6%; in the assay with HCC-2998 colon, 86.8%; in the assay with KM12 colon it was 47.8%.

Take `COc1ccc2c(c1)C(=O)CC(c1ccccc1OC)O2` (centres undefined): the growth is 89.3% in the assay with SR leukemia; 105% with RPMI-8226 leukemia; 100% in the assay on OVCAR-8 ovarian; 108% with OVCAR-5 ovarian; 102% with OVCAR-4 ovarian; 104% in the assay with SK-OV-3 ovarian. For the same compound, the growth in the assay on IGROV1 ovarian was 79.3%; with OVCAR-3 ovarian it was 117%; with HS 578T breast, 101%; in the assay with NCI/ADR-RES ovarian it was 86%; in the assay with T-47D breast, 91.1%; in the assay on BT-549 breast, 96.5%. In addition, the growth is 100% in the assay on MDA-MB-435 melanoma; 103% in the assay with SW-620 colon; 83.8% in the assay with MCF7 breast; 103% in the assay with HCT-116 colon; 105% in the assay on HCC-2998 colon; 102% in the assay with KM12 colon.

Take `CN1[C@@H]2CC[C@H]1/C(=C\c1ccccc1)C(=O)/C2=C/c1ccccc1`: the growth in the assay on SR leukemia is 19.2%; in the assay on RPMI-8226 leukemia, 27%; in the assay on OVCAR-8 ovarian, -9.6% (active); in the assay on OVCAR-5 ovarian it was 98.4%; in the assay on OVCAR-4 ovarian, 48.4%; in the assay on SK-OV-3 ovarian, 79.1%. The growth in the assay on IGROV1 ovarian was 41.7%; in the assay on OVCAR-3 ovarian it was 14.4%; with HS 578T breast, 33.7%; in the assay on NCI/ADR-RES ovarian, 10.7%; with T-47D breast, 56%; in the assay on BT-549 breast it was 35%. The growth with MDA-MB-435 melanoma is 25%; in the assay on SW-620 colon it was 28.8%; with MCF7 breast, 20.4%; with HCT-116 colon, 11.9%; in the assay with HCC-2998 colon, 63.3%; in the assay with KM12 colon it was 20.7%.

`COc1cccc(-c2cc(C(=O)Nc3ccc(/C=C/c4ccc(OC5CCN(C)CC5)cc4)cc3)ccc2OC)c1`: the growth in the assay on SR leukemia was -44.4% (active); in the assay on RPMI-8226 leukemia, -32.7% (active); in the assay on OVCAR-8 ovarian, -38.8% (active); in the assay with OVCAR-5 ovarian, 25.2%; with OVCAR-4 ovarian, -56.5% (active); with SK-OV-3 ovarian it was 109%. Moreover, the growth was -56.3% (active) in the assay on IGROV1 ovarian; -82.9% (active) with OVCAR-3 ovarian; -22.9% (active) in the assay with HS 578T breast; -11.2% (active) in the assay with NCI/ADR-RES ovarian; 53% with T-47D breast; 23.1% in the assay on BT-549 breast. The growth in the assay with MDA-MB-435 melanoma is -77.4% (active); with SW-620 colon, -60.5% (active); in the assay with MCF7 breast it was -34.9% (active); in the assay with HCT-116 colon, -93.4% (active); in the assay with HCC-2998 colon it was 74.9%; in the assay with KM12 colon, -72.8% (active).

Take `Cc1ccc(S(=O)(=O)Nn2c3c(cc(-c4nc5ccccc5s4)c2=O)CCCCCC3)cc1`: the growth is 97.8% in the assay on SR leukemia; 97.8% with RPMI-8226 leukemia; 92.3% in the assay with OVCAR-8 ovarian; 105% in the assay with OVCAR-5 ovarian; 98.5% with OVCAR-4 ovarian; 104% in the assay on SK-OV-3 ovarian. Moreover, the growth is 95.3% in the assay with IGROV1 ovarian; 102% with OVCAR-3 ovarian; 91.7% with HS 578T breast; 95.8% in the assay with NCI/ADR-RES ovarian; 96.4% in the assay on T-47D breast; 109% with BT-549 breast. Moreover, the growth was 103% in the assay on MDA-MB-435 melanoma; 99.6% in the assay with SW-620 colon; 91.3% in the assay on MCF7 breast; 98% in the assay with HCT-116 colon; 115% with HCC-2998 colon; 101% in the assay with KM12 colon.

With `c1ccc(Cn2cnc3ccc(-c4nc(-c5ccc6c(c5)ncn6C5CCCCC5)cn5ccnc45)cc32)cc1`, the growth was 5.45% (active) with SR leukemia; -41.2% (active) with RPMI-8226 leukemia; 2.45% (active) in the assay on OVCAR-8 ovarian; -29% (active) in the assay with OVCAR-5 ovarian; 16.8% in the assay on OVCAR-4 ovarian; -22.2% (active) in the assay on SK-OV-3 ovarian. The growth with IGROV1 ovarian is 5.81% (active); with OVCAR-3 ovarian, -35.7% (active); in the assay with HS 578T breast, 0.386% (active); in the assay on NCI/ADR-RES ovarian, 0.531% (active); in the assay with T-47D breast, -2.12% (active); in the assay on BT-549 breast it was -44.7% (active). The growth was -6.16% (active) with MDA-MB-435 melanoma; 2.17% (active) in the assay with SW-620 colon; 2.03% (active) with MCF7 breast; -75.7% (active) in the assay on HCT-116 colon; -88% (active) in the assay on HCC-2998 colon; -39.4% (active) in the assay with KM12 colon.
